This passage reports Potency results from PubChem BioAssay AID720518 (National Center for Advancing Translational Sciences (NCATS), 2013).

Records with an inconclusive call do not appear. Entries that show only a call come without a potency. Active and inactive are the calls of the source. The call rests on the fitted dose curve.
Potency means the concentration at half of the fitted maximal effect.

The experiment in a line: qHTS for Inhibitors of Cell Surface uPA Generation: Wild-type Protective Antigen (WT-PrAg) Counterscreen for Cherry-picked Compounds. The settings on record: cells, WT protective antigen toxicity counterscreen; series mostly up to 115 µM.
`Fc1ccc(N2CCN(c3nc(CN4CCOCC4)nc4scc(-c5ccccc5)c34)CC2)cc1`: the Potency entry was “inactive”. Next, `CN1CCN(c2ccc(S(=O)(=O)N3CCOCC3)cc2NC(=O)CSCc2ccccc2)CC1`: “inactive”; `O=C(CN1CCCC1)Nc1cccc(Cl)c1Cl`: “inactive”. On to `O=C(O)CC1(CC(=O)NCc2ccc(Cl)cc2)CCCCC1`, for which the Potency entry was “inactive”. Consider `c1ccc(C2[C@H]3CN(Cc4cccnc4)[C@H](c4ccccc4)C34CC2(c2ccccc2)C4)cc1` (stereo not given in full), for which the Potency entry was “inactive”. Next, `COCCn1nnnc1C(C(C)C)N1CCCC(C)C1` (stereo not given): “inactive”; `COc1ccc(-c2nn(CCC#N)cc2C(=O)Nc2ccccc2)cc1OC`: “inactive”; `COc1cc(C2NC(=O)NC(C)=C2C(=O)OCC2CCCCC2)ccc1O` (stereo not given): “inactive”.

In the case of `CCCCNC(=O)C1CCN(S(=O)(=O)c2c(C)noc2/C=C\c2ccc(OC)cc2)CC1`, the Potency entry was “inactive”. Next, `Cc1cc(C)cc(NC(=O)COC(=O)CCn2c(C)csc2=O)c1`: “inactive”. Next, `COC(=O)CNC(=O)COC(=O)/C=C/c1ccccc1[N+](=O)[O-]`: “inactive”. The value for `C=CCn1c(SCCN2C(=O)c3ccccc3C2=O)nc2scc(-c3ccc(F)cc3)c2c1=O` was “inactive”; that for `Cc1ccccc1C(=O)NCC(=O)Nc1ccc(C)c(S(=O)(=O)N2CCCCCC2)c1` was “inactive”; that for `COC(=O)c1ccccc1NC(=O)Nc1nnc(N2CCCCC2C)s1` (stereo not given) was 58.5 µM (active). `COc1ncnc(NS(=O)(=O)c2ccc(N)cc2)c1OC`: the Potency entry is “inactive”. Next, `COc1ccc(-c2nn(CCC#N)cc2C(=O)Nc2cccc([N+](=O)[O-])c2)cc1OC`: “inactive”; `O=c1[nH]c(=O)n(CCc2ccccc2)c(O)c1C=NC1CC1`: “inactive”. Next, `COc1cc(C(=O)Nc2nnc(C)s2)cc(OC)c1OC`: “inactive”; `Cc1cc(NC(=O)COc2cccc([N+](=O)[O-])c2)no1`: “inactive”. Next, `O=[N+]([O-])c1ccc(SCc2ccncc2)nc1`: “inactive”. In the case of `CCOC(=O)C1=C(C)N(Cc2ccccc2)C(=O)NC1c1ccc(OC)cc1` (stereo not given), the Potency result is “inactive”. Consider `O=C(NNC(=O)c1ncc(Cl)c(Cl)c1Cl)c1ccc(F)cc1`, for which the Potency entry was “inactive”. The value for `C/C(=N\NC(=O)c1cccc([N+](=O)[O-])c1)c1cccnc1` was “inactive”. Consider `CCOC(=O)C1(CCOc2ccccc2)CCN(Cc2ccc(O)c(OC)c2)CC1`, for which the Potency result was “inactive”. Take `O=C(O)CCCC(=O)NCCCCc1ccccc1`: the Potency entry was “inactive”.

On to `COc1ccccc1CN1CC(C(=O)NCc2cccc(C)n2)CCC1=O` (stereo not given), for which the Potency entry is “inactive”.

For the molecule `O=C(COC(=O)c1cc([N+](=O)[O-])ccc1NCCO)NCc1cccs1`, the Potency entry was “inactive”.

For the molecule `COc1ccc(NS(=O)(=O)c2cc(NS(=O)(=O)c3cc(C(=O)O)ccc3OC)ccc2C)cc1`, the Potency result was “inactive”. The value for `Cc1ccc(S(=O)(=O)N2CCOCC2)cc1NC(=O)CSc1nc(N)cc(N)n1` was “inactive”; that for `O=C(NCCN1CCOCC1)c1ccccc1Cl` was “inactive”.

Consider `O=C(COC(=O)C1CC2C=CC1C2)NCc1ccccc1Cl` (stereo not given), for which the Potency entry was “inactive”.

`CC(C)NC(=O)CN1CCC(c2nc3ccccc3[nH]2)CC1`: the Potency entry was “inactive”. Take `CS(=O)(=O)c1ccc(Cl)c(NC(=O)COC(=O)CNC(=O)c2cccs2)c1`: the Potency result was “inactive”. As for `CCC(NC(=S)NCc1ccc(F)cc1)c1ccccc1` (stereo not given), the Potency result was “inactive”. The value for `CCCCCOC(=O)Nc1nnc(CCCCC)s1` was “inactive”; that for `COc1ccc(-n2ncc3c(=O)n(CC(=O)NC(C)C)cnc32)cc1` was “inactive”; that for `CCOCCCn1c(SCC(=O)Nc2cc(OC)ccc2OC)nc2ccccc2c1=O` was “inactive”. As for `CNS(=O)(=O)c1cc(-c2nnc(Nc3ccc(CC(N)=O)cc3)c3ccccc23)ccc1C`, the Potency entry was “inactive”. Turning to `Cc1cc(C)nc(NC(=O)CSc2nccc(C)n2)n1`, the Potency entry was “inactive”. Turning to `NC(=O)c1cc2c3ccccc3ccn2c1-c1ccccc1`, the Potency result is “inactive”.
